Results taken from PubChem BioAssay AID463173 (ICCB-Longwood Screening Facility, Harvard Medical School, 2010).
The campaign covered roughly 52,000 compounds. About 1,700 (3.3%) were called active. For the sample, actives were picked, then their nearest neighbours and some compounds at random. A number with no mark means an inactive call. No stated cut-off is given here; in the data, active means survival mostly below about 52% (no sharp cut-off); inactive means mostly above about 56%.

tested on: Wild type; experiment: S. aureus survival, RN4220 and DeltatarO strains – OD600, teichoic acid synthesis inhibitors, primary screen (AID 463173); conditions: S. aureus RN4220 wild type/DeltatarO growth, OD600, 18 h, hits give low values, screened at 18.75 µg/mL (by protocol)

Row | SMILES | survival
1 | COc1ccc(C2C(=O)N(C3CCCCCC3)CC(=O)N2Cc2ccc(C)cc2)cc1 (stereo not drawn) | 75%
2 | CCN(c1ccccc1)S(=O)(=O)c1cc(C(=O)Nc2ccc(Br)cc2)ccc1F | 1% (active)
3 | COc1cccc(-n2c(SCC(=O)N3CCCCC3)nc3c([nH]c4ccccc43)c2=O)c1 | -3% (active)
4 | COc1ccc(NC(=O)CN2CCCN(Cc3ccc(Cl)cc3)S2(=O)=O)cc1Cl | 67%
5 | Oc1c(C(Nc2ccccn2)c2ccccc2F)ccc2cccnc12 (stereo not drawn) | 135%
6 | Cc1ccc2cccc(NC(=O)COc3cc(C)c(Cl)c(C)c3)c2n1 | 82%
7 | CCN(CCCNC(=O)Cn1ncc2c([nH]c3ccc(C)cc32)c1=O)Cc1ccccc1 | 55%
8 | COc1ccc(N2CCN(CC(O)COc3ccc(C(C)(C)C)cc3)CC2)cc1 (stereo not drawn) | 87%
9 | Cc1cnc(=O)[nH]c1SCC(=O)Nc1nc2ccccc2s1 | 89%
10 | COc1ccc(OCc2nc3ccccc3n2Cc2ccccc2Cl)cc1 | 72%
11 | O=C(NCc1nc2ccccc2n1Cc1ccccc1Cl)c1ccccc1 | 90%
12 | CCn1c(Cc2ccccc2)nnc1SCC(=O)N1CCCCC1C (stereo not drawn) | 116%
13 | Cn1cc(S(=O)(=O)c2ccccc2)c(=O)c2cc(F)c(N3CCN(c4ccccc4)CC3)cc21 | 135%
14 | CC(C)c1ccccc1NC(=O)CC(C)(C)C | 121%
15 | CCC(CO)Nc1ncnc2c1cnn2-c1ccc(C)cc1 (stereo not drawn) | -6% (active)
16 | COCCn1c(SCC(=O)c2c(C)[nH]c3ccccc23)nc2cc(C(=O)NC(C)C)ccc2c1=O | 74%
17 | CCS(=O)(=O)c1oc(-c2ccc(F)cc2)nc1S(=O)(=O)c1ccc(Br)cc1 | -1% (active)
18 | Cc1cc(C(=O)Nc2ccc(C(C)C)cc2)c2c(C)nn(-c3ccccc3)c2n1 | 80%
19 | Cc1oc(-c2ccc(Cl)cc2)nc1CS(=O)CC(=O)N1CCN(c2cccc(C(F)(F)F)c2)CC1 (stereo not drawn) | 80%
20 | Cc1cccc(CSc2nc3c(c(=O)[nH]2)CCC3)c1 | 78%
21 | CCCn1c2ccccc2c2cnn(CC(=O)NCc3ccccc3Cl)c(=O)c21 | 120%
22 | Cc1ccc(C)c(CSc2nc3ccncc3n2Cc2nc(-c3ccccc3Cl)oc2C)c1 | 61%

Row | SMILES | survival
23 | Fc1cccc(-c2nnn3c2nc(NC2CCCCC2)c2ccccc23)c1 | 85%
24 | Cc1cc(C(F)F)n2ncc(C(=O)NCc3ccccc3)c2n1 | 108%
25 | Cc1ccc(-n2ncc(C(=O)N3CCN(Cc4ccccc4)CC3)c2C2CCN(C(=O)OC(C)(C)C)CC2)cc1 | 124%
26 | CSc1oc(-c2ccc(F)cc2)nc1S(=O)(=O)c1ccc(Br)cc1 | 54%
27 | Cc1ccc(Cl)cc1-n1ncc2c(NCc3ccc(F)cc3)ncnc21 | 73%
28 | CCOc1ccc(-c2cc3c(=O)n(CC(=O)Nc4cc(F)ccc4C)ccn3n2)cc1 | 68%
29 | Cc1c(C(N)=O)sc2ncn(Cc3ccccc3)c(=O)c12 | 112%
30 | CCCc1nc2sc3c(N4CCC(C)CC4)ncnc3c2c2c1CCCC2 | 75%
31 | O=C(CSc1ncc(CO)n1Cc1ccc(F)cc1)NCc1ccco1 | 134%
32 | CC1CCN(c2ccc(-c3cccc(NS(=O)(=O)c4ccc(Cl)s4)c3)nn2)CC1 | 71%
33 | CCOC(=O)c1c(Oc2ccc(C(=O)OC)cc2)nnc(-c2ccccc2)c1-c1ccccc1 | 87%
34 | CCCCCC(=O)N1c2ccccc2C(C)(c2ccccc2)CC1(C)C (stereo not drawn) | -2% (active)
35 | COc1cc(NS(=O)(=O)c2ccc(NC(=O)COc3ccc(Cl)cc3Cl)cc2)nc(OC)n1 | 93%
36 | CCCCN1CC(c2nc3ccccc3n2CCCCOc2ccccc2C)CC1=O (stereo not drawn) | 15% (active)
37 | Cc1cc(OC(C)C(=O)Nc2cccc(-c3nc4ccccc4o3)c2)cc(C)c1Cl (stereo not drawn) | 55%
38 | CCOC(=O)c1c(-c2ccc(C)cc2)csc1NC(=O)c1nc(SCC)ncc1Cl | 78%
39 | COc1ccc(Cn2c(=O)c3ccccc3n3c(-c4cccc(OC)c4OC)nnc23)cc1 | 87%
40 | Cc1cccc(-c2nc3ccccc3n3c(-c4ccccc4)c4c(=O)n(C)c(=O)n(C)c4c23)c1 | 121%
41 | O=c1c2cc3c(cc2nc2sc(Nc4ccc(F)c(Cl)c4)nn12)OCO3 | 138%
42 | CCCC(=O)N1CCN(c2nc3c(OC)ccc(C)c3s2)CC1 | 14% (active)
43 | O=C(Nc1nc2ccccc2s1)c1ccc(S(=O)(=O)N2CCCC2)cc1 | 80%
44 | COc1ccc(OCC(=O)Nc2ccc(-c3nc4ncccc4o3)cc2)cc1 | 119%

Row | SMILES | survival
45 | CCC1Oc2ccccc2N(CC(=O)NCc2ccc(C)cc2)C1=O (stereo not drawn) | 77%
46 | Cc1ccc(NC(=O)c2ccc(CN3CC(=O)N4CCCCC4C3=O)cc2)cc1 (stereo not drawn) | -6% (active)
47 | CC(C)COc1ccc(C(=O)N2CCC(c3nc4ccccc4s3)CC2)cc1 | 42%
48 | Cc1c(C(=O)NCc2ccc(N(C)C)cc2)oc2c1-c1nn(Cc3cccc(Cl)c3)cc1CC2 | 91%
49 | COCCCNC(=O)c1ccc(CSc2nc3cccnc3n2Cc2ccc(OC)cc2)cc1 | 94%
50 | CCc1ccc(C2c3c(-c4cc(C)ccc4O)n[nH]c3C(=O)N2CCO)cc1 (stereo not drawn) | 78%
51 | O=C(Nc1ccc(F)cc1)Nc1ccc2snnc2c1 | 45%
52 | CCOC(=O)c1sc2ccccc2c1S(=O)(=O)Nc1ccc(C(C)=O)cc1 | 90%
53 | CC1=C(c2ccc(C(C)C)cc2)S(=O)(=O)N=C1N1CCC(C(=O)NCc2ccccc2)CC1 | -3% (active)
54 | Cc1ccc(-c2nc(-c3cc4cccc(OCc5cccc(C)c5)c4oc3=O)no2)cc1 | 71%
55 | CCn1c(CSc2ncccn2)nnc1SCC(=O)N1CCc2ccccc21 | 102%
56 | CC(C)(C)NC(=O)c1oc2ccccc2c1NC(=O)c1ccc(F)cc1 | 73%
57 | O=C(CCCSc1nc(-c2ccco2)cc(C(F)(F)F)n1)NCC1CCCO1 (stereo not drawn) | 108%
58 | COc1ccc(-c2nc3scc(CCNS(=O)(=O)c4cccs4)n3n2)cc1 | 1% (active)
59 | Cc1ccc(OC(=O)c2cc(-c3ccc4c(c3)OCCO4)on2)c(C)c1 | -6% (active)
60 | CCN1CCC(N(Cc2ccc3c(c2)OCO3)C(=O)Nc2cccc(C)c2C)CC1 | 83%
61 | CC(=O)c1cccc(NC(=O)Cn2c(SCC(=O)Nc3ccc(F)cc3)nc3ccccc32)c1 | -3% (active)
62 | Cc1ccc(Nc2c(-c3cccc(Cl)c3)nc3cccc(C)n23)cc1 | 22%
63 | Cc1ccc(Cn2cnc3nc4c(cc3c2=O)CC(C)CC4)cc1 (stereo not drawn) | -3% (active)
64 | CC(=O)c1ccc(N2CCN(S(=O)(=O)c3ccc(-c4cc(C)no4)s3)CC2)cc1 | -6% (active)
65 | COc1ccc(NC(=O)CSc2nc(-c3ccc(OC)cc3)cc(=O)[nH]2)cc1 | 148%
66 | Cc1ccc(-c2onc(C)c2C)cc1S(=O)(=O)NCc1ccc(N(C)C)cc1 | -4% (active)

Row | SMILES | survival
67 | CCOC(=O)c1ccc(NC(=O)CN2c3ccccc3S(=O)(=O)c3ccccc32)cc1 | 121%
68 | COc1ccc(OCCn2c(C(C)Oc3ccccc3)nc3ccccc32)cc1 (stereo not drawn) | 72%
69 | Cc1ccc(OCCn2c(C3CC(=O)N(Cc4ccc(F)cc4)C3)nc3ccccc32)c(C)c1 (stereo not drawn) | -15% (active)
70 | Cc1oc2ccc(O)c(CN(C)Cc3ccccc3)c2c1C(=O)Nc1cccc(C(F)(F)F)c1 | 10% (active)
71 | COc1ccc(NC(=O)Cn2c(=O)n(-c3ccccc3)c(=O)c3ccc(C(=O)NCc4ccc5c(c4)OCO5)cc32)cc1 | 154%
72 | O=C(CSc1nc2ccccc2o1)NC1CC1 | 86%
73 | Cc1cccc(CCn2c(=O)c3ccccc3n(Cc3cccc(F)c3)c2=O)c1 | 82%
74 | CCc1ccccc1NC(=O)CC(c1ccc(F)cc1)N1Cc2ccccc2C1=O (stereo not drawn) | 121%
75 | CCOC(=O)N1CCc2c(sc(NCc3sccc3C)c2C(=O)Nc2cc(OC)ccc2OC)C1 | 65%
76 | O=C(Nc1ccccc1F)C(Cc1ccccc1)n1cccc1 (stereo not drawn) | 85%
77 | CCOc1ccc(CNC23CN4CN(CN(C4)C2)C3)cc1 | 99%
78 | COC(=O)c1c(NC(=O)COc2ccc(C(C)C)cc2)sc2c1CCCC2 | 51%
79 | O=C(CSc1nnc(Cn2nnc3ccccc32)o1)N(Cc1ccc(Cl)cc1)c1ccccc1 | 141%
80 | COc1ccc(Nc2nc(-c3ccc(C)cc3)nc3ccccc23)c(OC)c1 | 70%
81 | O=C(COc1ccc(Cl)cc1)Nc1ccc(O)c(-c2nc3ccccc3s2)c1 | 69%
82 | COc1ccc(C2C(=O)N(C3CCC(C)CC3)CC(=O)N2CCC2=CCCCC2)cc1OC (stereo not drawn) | -3% (active)
83 | Cc1ccc(C(Nc2ccccn2)c2ccc3cccnc3c2O)cc1 (stereo not drawn) | 6% (active)
84 | CCCCNc1nc2c(-c3cccc(Br)c3)nnn2c2ccccc12 | 92%
85 | COC(=O)c1c(NC(=O)C(C)Oc2ccc(Cl)cc2Cl)sc2c1CCCC2 (stereo not drawn) | 57%
86 | Cc1ccc(NC(=O)C2CCCN2S(=O)(=O)c2ccc3c(c2)CCCC(=O)N3)cc1Cl (stereo not drawn) | 113%
87 | CCc1ccc(C2C(C(=O)Nc3ccccc3C)=C(C)Nc3nc(SCc4cccc(OC)c4)nn32)cc1 (stereo not drawn) | 146%
88 | CCCCN(CCCNC(=O)CN1N=C(c2ccc(C)cc2)CCC1=O)c1ccccc1 | 101%
